# From PubChem BioAssay (NCI)
# About 83,000 compounds went through this panel and 20% of them were active in at least one assay; those are over-represented in the sample as a whole.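 Growth was measured after 48 h exposure to one concentration of compound in 96-well plates. Values under 10 count as active.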 Values without a mark were called inactive. The source made the active and inactive calls.
# Experiments:
# Assay in all cases: NCI-60 one-dose screen, 48 h (100 = growth as untreated, 0 = no growth, -100 = all killed)
# Conditions in all cases: 10 µM unless noted
# DU-145 prostate = test system: DU-145 prostate
# K-562 leukemia = test system: K-562 leukemia
# MALME-3M melanoma = test system: MALME-3M melanoma
# MDA-MB-231 breast = test system: MDA-MB-231 breast
# RXF 393 renal = test system: RXF 393 renal
# SF-268 CNS = test system: SF-268 CNS
# SF-295 CNS = test system: SF-295 CNS
# SF-539 CNS = test system: SF-539 CNS
# UACC-257 melanoma = test system: UACC-257 melanoma
# M14 melanoma = test system: M14 melanoma
# HCT-15 colon = test system: HCT-15 colon
# HT29 colon = test system: HT29 colon
# SNB-75 CNS = test system: SNB-75 CNS
# SNB-19 CNS = test system: SNB-19 CNS
# U251 CNS = test system: U251 CNS
# PC-3 prostate = test system: PC-3 prostate
# SK-MEL-5 melanoma = test system: SK-MEL-5 melanoma
# UACC-62 melanoma = test system: UACC-62 melanoma
# LOX IMVI melanoma = test system: LOX IMVI melanoma
Structure (SMILES),growth (DU-145 prostate),growth (K-562 leukemia),growth (MALME-3M melanoma),growth (MDA-MB-231 breast),growth (RXF 393 renal),growth (SF-268 CNS),growth (SF-295 CNS),growth (SF-539 CNS),growth (UACC-257 melanoma),growth (M14 melanoma),growth (HCT-15 colon),growth (HT29 colon),growth (SNB-75 CNS),growth (SNB-19 CNS),growth (U251 CNS),growth (PC-3 prostate),growth (SK-MEL-5 melanoma),growth (UACC-62 melanoma),growth (LOX IMVI melanoma)
CCN(CC)CCCC(C)Nc1cnc(C(=O)Nc2cccc3ccc(OC)nc23)cn1 (configuration not stated),78.8%,-57.1% (active),-69.8% (active),71.8%,46%,63%,101%,0.457% (active),-39% (active),-75.6% (active),-25.6% (active),-47.2% (active),75.9%,94.9%,56.1%,69.5%,5.4% (active),-57.8% (active),-89.9% (active)
CN1CCN(Cc2ccc(NC(=O)c3cnc(F)c(C#Cc4cnc(N)c5ncccc45)c3)cc2C(F)(F)F)CC1,30.5%,1.55% (active),-43.1% (active),-25.7% (active),-0.985% (active),28.6%,48.2%,9.63% (active),13.5%,-56.4% (active),14.9%,6.84% (active),32.7%,52.8%,20.8%,29.9%,8.81% (active),-4.67% (active),1.54% (active)
CN(C)c1ccc(/C=N/Nc2nnc3n2N=C(c2ccc(Cl)cc2)CS3)cc1,100%,79%,128%,101%,69.7%,97.8%,101%,103%,106%,100%,92.5%,105%,96.3%,89.6%,95%,82.1%,92.1%,98.6%,98.8%
FC1(F)CCN(Cc2c[nH]c3cc(Cl)ccc23)C[C@H]1CCc1ccccc1,65%,31.4%,77.1%,68.9%,64.3%,72.1%,54.5%,88.6%,53.2%,60%,51%,26.6%,40.8%,68%,44.5%,53.3%,62.7%,59.9%,46.9%
O=C(OCc1ccc2c(Cl)cc(Cl)c(O)c2n1)c1cc2ccccc2[nH]1,-94.5% (active),-5.38% (active),-77.7% (active),-78.3% (active),-94.9% (active),-80.4% (active),64.3%,-91.1% (active),-72.4% (active),-69.7% (active),-50.2% (active),-81.1% (active),-94.8% (active),34.8%,-92.6% (active),-79.8% (active),-97.6% (active),-70.7% (active),-91.2% (active)
CCC(C)C1NC(=O)c2nc(oc2-c2ccccc2)-c2csc(n2)-c2csc(n2)-c2nc(oc2C)-c2coc(n2)CNC(=O)C(C(C)CC)NC1=O (configuration not stated),-90.6% (active),-66.3% (active),-84.9% (active),-74.4% (active),-72.5% (active),-66.9% (active),-78.9% (active),-80.5% (active),-66.2% (active),-85.2% (active),-77.7% (active),-81.6% (active),-86.3% (active),-61.3% (active),-83.4% (active),-85.6% (active),-91.3% (active),-70.5% (active),-72.4% (active)
CCN(C)CCCOc1ccc(/C(=C(\C)Cc2cccc(OC)c2)c2ccc(OC(C)=O)cc2)cc1,104%,101%,97.3%,104%,106%,94.1%,99.1%,101%,109%,101%,101%,102%,81.7%,102%,97.1%,98.1%,99.1%,98.4%,97.2%
COc1ccc2[nH]c(C(=O)OCc3ccc4c(Br)cc(Br)c(O)c4n3)cc2c1,-94.6% (active),1.4% (active),-79.6% (active),-73.6% (active),-89.2% (active),-70.8% (active),72.3%,-91.9% (active),-72.8% (active),-64.1% (active),-62.1% (active),-73.6% (active),-75.5% (active),43.1%,-28.3% (active),-64.9% (active),-89.6% (active),-79.5% (active),-95.4% (active)
